# Only some compounds are listed: those with a hit (about 1.6% of all), similar ones and a draw of the others.
# Yeast superoxide: yeast age-related superoxide inhibition as caloric restriction mimetic; S. cerevisiae aged cells, superoxide DHE fluorescence; hits give low values; superoxide response (% of plate mean), % at 10 µM; actives 0.18% (n = 330,000); AID 2690;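 active means superoxide response under a set limit, about three screen SD below normal, cut at about 65% in these data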;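 further: yeast aged for seven days with compound at 30 °C before DHE staining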
# NALP1 yeast inh: blocks the NALP1 inflammasome reconstituted in yeast. S. cerevisiae NALP1/ASC/caspase-1 growth, X-gal OD620, 72 h. actives 0.61% (n = 280,000). inhibition, % at 10 µM; in the data active means inhibition mostly above about 24%, no sharp cut-off; inactive means mostly below about 32%
# V-ATPase pHluor: alters yeast V-ATPase proton transport; S. cerevisiae, pHLuorin cytosolic pH fluorescence; response, % at 10 µM; actives 0.37% (n = 350,000); AID 504577; in the data active means response mostly above about 7.3%, no sharp cut-off; inactive means mostly below about 5.4%; further: actives read high
# PERK inh: human PERK inhibition, primary cell-based screen; Q9NZJ5; AID 1416; CHO PERK-DD fusion, SEAP luminescence translation reporter; actives 0.17% (n = 220,000); inhibition, % at 5.6 µM;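 active means inhibition above the mean inhibition of all tested compounds plus 3 SD, set separately per screening campaign, cut at about 2.9% in these data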;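 further: PERK kinase domain activated by AP20187 dimerizer at 100 nM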
# NALP3 yeast inh: NALP3 inhibition in yeast; Yeast reconstituted NLRP3/ASC/caspase-1, beta-gal luminescence, 24 h; inhibition, % at 10 µM; actives 0.39% (n = 330,000);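 active means inhibition of 50% or more; inactive means inhibition below 50%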
# Rce1 inh: blocks yeast Ras-converting enzyme | yeast membranes, quenched prenylated peptide cleavage fluorescence | calls only | actives 0.27% (n = 290,000);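 active means fall in fluorescence gain of 50% or more versus controls, with final raw signal at or below 3038400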
# Target sequence (Q03530 whole entry, looked up): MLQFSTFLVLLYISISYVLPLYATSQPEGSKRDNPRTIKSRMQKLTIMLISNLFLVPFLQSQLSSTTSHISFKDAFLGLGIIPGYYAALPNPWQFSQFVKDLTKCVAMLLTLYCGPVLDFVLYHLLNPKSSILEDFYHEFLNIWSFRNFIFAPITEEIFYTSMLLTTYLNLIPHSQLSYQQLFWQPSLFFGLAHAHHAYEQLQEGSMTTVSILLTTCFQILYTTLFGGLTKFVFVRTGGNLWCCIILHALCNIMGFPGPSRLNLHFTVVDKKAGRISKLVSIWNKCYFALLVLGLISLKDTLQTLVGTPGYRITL
# Hits are given with their value; 0 = inactive; - = not tested or not shown; + = active, no number.
SMILES,Yeast superoxide,NALP1 yeast inh,V-ATPase pHluor,PERK inh,NALP3 yeast inh,Rce1 inh
CCOC(=O)c1nn(-c2ccc(Cl)cc2)c(C)cc1=O,0,0,0,-,0,0
O=[N+]([O-])c1ccc(NC(=S)NCCc2ccccc2)cc1,0,0,0,0,0,0
Cc1cc(=O)n2ccccc2c1C#N,0,0,0,0,0,+
CCN(c1ccccc1)S(=O)(=O)c1cc(C(=O)NCC(c2ccc(OC)cc2)N(C)C)ccc1C (stereo unspecified),-,-,0,-,-,-
O=C(Nc1nc(-c2ccccn2)cs1)c1ccc([N+](=O)[O-])o1,0,0,0,0,0,+
CCN(CC)CCCN(Cc1cc2cc3c(cc2[nH]c1=O)OCO3)C(=S)NCc1ccco1,0,0,0,0,0,0
CCC/C=C/c1ccc(CN2C(C(C)C)C(=O)N(Cc3cn(Cc4ccco4)nn3)CCS2(=O)=O)cc1 (stereo unspecified),-,-,0,-,-,-
CC(C)N=C1NN=C(c2cccs2)CS1,0,0,0,0,0,0
O=c1c(Br)ccc(Br)cc1Br,-,-,62.1,-,-,-
CCC(CC)c1nnc(NC(=O)COc2ccc3c(c2)OCO3)s1,0,0,0,-,0,-
Cc1cccc(-c2cc3nc(-c4ccccc4)cc(N4CCC5(CC4)OCCO5)n3n2)c1,0,0,0,0,0,+
CC1CN(CCOc2cccc(Oc3ccccc3)c2)CC(C)O1 (stereo unspecified),0,0,0,-,0,0
CCc1ccc2[nH]c(=O)c(CN(Cc3ccco3)C(=S)NCC3CCCO3)cc2c1 (stereo unspecified),0,38,0,0,0,0
CN(Cc1ccccc1F)C(=O)c1cccc(NC(=O)CC2SC(N3CCCCC3)=NC2=O)c1 (stereo unspecified),-,-,0,-,-,-
CCCNC(=O)c1ccc2c(c1)C1C3CCC(C3)C1C(c1ccccc1)N2 (stereo unspecified),0,0,19,0,0,0
C1CCCCCC2(CCCCC1)OCC(CN1CCOCC1)O2 (stereo unspecified),0,54.0,0,0,0,0
COc1ccc(C2NCCc3c2[nH]c2ccccc32)cc1CSc1nc2ccccc2s1 (stereo unspecified),0,57,0,0,-,0
COc1ccc(-c2cc3ccccc3n2CC(O)CNCCO)cc1 (stereo unspecified),0,0,0,0,0,+
CC(=O)C1C(c2ccco2)c2c(noc2C)CC1(C)O (stereo unspecified),0,0,0,3.0,0,0
Cc1ccc(S(=O)(=O)NC(C)C(=O)OCC(=O)Nc2sccc2C(N)=O)cc1 (stereo unspecified),-,-,0,-,-,-
Cc1csc(CN(C)C(=O)CC2C(=O)NCCN2Cc2ccccc2C)n1 (stereo unspecified),-,-,0,-,-,-
CCCOc1ccccc1NC(=O)/C=C/C(N)=O,0,59,0,0,0,0
Cc1cccc(NC(=O)c2ccccc2OCC(=O)N2CCOCC2)c1C,0,0,0,0,0,0
O=C(N/N=C/c1cc(Cl)ccc1O)c1ccc(Br)cc1,0,46,0,0,-,-
O=S1(=O)C[C@@H](N2CCN(c3ccccn3)CC2)[C@H](COCc2ccccc2)N1,-,-,0,-,-,-
SMILES,Yeast superoxide,NALP1 yeast inh,V-ATPase pHluor,PERK inh,NALP3 yeast inh,Rce1 inh
Cc1ccc(C(=O)Nc2ccc(N3CCCC3)cc2)cc1,0,0,0,0,0,0
CN1OC[C@@H]2CN[C@H](c3ccc(-c4cc5ccccc5o4)cc3)C[C@@H]21,-,-,0,-,-,-
C[C@H]1CN([C@@H](C)CO)C(=O)CCCn2cc(nn2)CO[C@@H]1CN(C)C(=O)Nc1cccc(Oc2ccccn2)c1,-,-,0,-,-,-
CC(=O)Nc1nc2ccc(Br)cc2s1,0,29,0,0,0,0
c1ccc(CNC2=NCCCCC2)cc1,0,0,0,0,0,0
O=S(=O)(c1cc(Cl)ccc1Cl)n1cccn1,0,0,0,0,0,0
COc1ccc(C(=O)COC(=O)c2cc(=O)c3ccccc3o2)c(OC)c1,-,-,0,-,-,-
N=c1n(CCN2CCOCC2)c2ccccc2n1CC(O)COc1ccccc1 (stereo unspecified),0,0,0,0,0,0
Cc1oc2c(CN3CCOCC3)c(O)ccc2c(=O)c1-c1ccccc1,0,0,0,0,0,+
